# According to PubChem BioAssay (NCI):
# This is part of a sample that, as a whole, favours compounds with a hit. Of some 83,000 tested, about 20% had one in any assay.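 Values shown are percent growth following 48 h exposure of cells in 96-well plates to a single concentration of compound; below 10 was considered active.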 Calls of active or inactive are those of the source.
# Tested on: OVCAR-8 ovarian
# Test: NCI-60 one-dose screen, 48 h (100 = growth as untreated, 0 = no growth, -100 = all killed)
# Conditions: 10 µM unless noted
# Experimental: Growth inhibition of the OVCAR-8 human tumor cell line is measured as a screen for anti-cancer activity. Cells are grown in 96 well plates and exposed to the test compound for 48 hours. Compounds are tested at a single concentration, which is 10^-5 M for most compounds. The reported endpoint is percent growth (GI% or GIPRCNT), where numbers from 0 - 100% represent growth inhibition, and numbers from -100% - 0 represent cell death. For example, a value of 40 represents 60% growth inhibition. A value of 0 means no net growth occurred over the course of the experiment. A value of -40 indicates 40% of cells at the beginning of the experiment died by the end of the experiment. A value of -100 means all cells are dead at the end of the experiment.
# NCI-60 Human Tumor Cell Lines Screen was performed using the standard one-dose NCI protocol, which is described in more detail at https://dtp.cancer.gov/discovery_development/nci-60/default.htm.
# Compounds with GIPRCNT values below 10 were considered active. Activity score was based on GIPRCNT using the following formula: […]
# Score is 0 for GIPRCNT values of 100 or above, 50 for GIPRCNT values of 0, and 100 for GIPRCNT values of -100.
row,SMILES,growth
1,Nc1cc(-c2c[nH]c3ccc(Cl)cc23)nc2cc(-c3c[nH]c4ccc(Cl)cc34)nn12,70.7% (inactive)
2,O=C(CSc1nc2sc3c(c2c(=O)n1-c1ccc(Cl)cc1)CCCC3)NNC(=O)Nc1cccc(C(F)(F)F)c1,22.1% (inactive)
3,O=c1/c(=C\c2ccc(-c3ccccc3)o2)sc2nc(-c3ccccc3)nn12,105% (inactive)
4,OC1CCN(CCCOc2c3ccc(Cl)cc3nc3c2oc2ccccc23)CC1,3.92% (active)
5,CN(C)CCCOc1c2ccccc2nc2c1oc1ccc(Cl)cc12,16.4% (inactive)
6,C#Cc1nc(C2=C(C)C(O)CC2)cs1 (stereo not given),107% (inactive)
7,CCN1CCN(/C(=N\c2sc(-c3ccccc3)nc2-c2ccccc2)c2ccccc2)CC1,97.1% (inactive)
8,Nc1c(C(=O)c2ccc(Br)cc2)oc2nc(-c3cnccn3)cc(-c3cccs3)c12,103% (inactive)
9,COc1ccccc1C(=O)CSc1nc(Nc2ccc(S(N)(=O)=O)cc2)c2ccccc2n1,90.5% (inactive)
10,N#Cc1nc(-c2ccccc2)oc1N1CCC(CO)C1 (stereo not given),103% (inactive)
11,Cc1ccc2ccc3ccc(C)nc3c2n1.Cc1ccc2ccc3ccc(C)nc3c2n1.Oc1c(Cl)cc(Cl)c2ccc(CN3CCCCC3)nc12.[Ru],-75.4% (active)
12,COc1cc(/C=C/C(=O)c2ccc(F)cc2)ccc1Oc1nc(NCCO)nc(N2CCOCC2)n1,86.1% (inactive)
13,COc1cc2nc(-c3ccc(Cl)cc3)cc(OCCCNCC3CCCO3)c2cc1OC (stereo not given),42.2% (inactive)
14,N=C1CC(=O)NN1C(=O)CSc1nc2sc3c(c2c(=O)n1-c1ccc(Cl)cc1)CCCC3,100% (inactive)
15,[Cl][Ru].c1ccc(-c2cc(-c3ccccn3)nc(-c3ccccn3)c2)cc1.c1ccc(-c2ccnc3c2ccc2c(-c4ccccc4)ccnc23)cc1,-65.5% (active)
16,CCCC(=O)NC(c1cccc(N(C)C)c1)c1cc(C)c2cccnc2c1O (stereo not given),44% (inactive)
17,CS(=O)(=O)Nc1ccc(-c2nn(-c3ccc(S(C)(=O)=O)cc3)cc2/C=C/C(=O)c2ccc(NC(=O)CO[N+](=O)[O-])cc2)cc1,101% (inactive)
18,CCOC(=O)c1sc(N)c(C(=O)OCC)c1C,65.1% (inactive)
19,O=C(CCCN1C(=O)/C(=C/c2ccccc2F)SC1=S)N1CCOCC1,99% (inactive)
20,COc1ccccc1/C=C/C=N/NC1=NC2C(S1)N(C)C(=O)N2C (stereo not given),31.1% (inactive)

row,SMILES,growth
1,COc1ccc(-c2nc3ccc(-c4nnc(SCC(=O)Nc5ccc(C(C)=O)cc5)o4)cc3[nH]2)cc1,108% (inactive)
2,CC(C)(O)c1cncc(-c2ccc3ncnc(N4CCc5cc(F)c(Cl)cc54)c3c2)c1,25.9% (inactive)
3,COc1ccc(COc2ccc(/C=C3/C(=O)Nc4cc(Cl)ccc43)cc2)cc1,96.3% (inactive)
4,c1ccc2c(NCCCn3ccnc3)c3oc4ccccc4c3nc2c1,-16.9% (active)
5,CN(C)c1ccc(/C=C2\Cc3c(F)ccc(Br)c3C2=O)cc1,96.5% (inactive)
6,O=C(CN1C(=O)/C(=C/c2ccccc2)SC1=S)N1CCOCC1,102% (inactive)
7,C=C1CC[C@H]2[C@@](C)(CCC3OC(c4ccc(OCc5cn(C6CC(OC(C)=O)C(OC(C)=O)C(COC(C)=O)O6)nn5)cc4)OC[C@]32C)[C@@H]1/C=C/C1=CCOC1=O (stereo not given in full),81.8% (inactive)
8,Nc1c(C(=O)Nc2ccc(Cl)cc2)sc2nc(-c3cnccn3)cc(-c3cccs3)c12,48.1% (inactive)
9,Cc1ccc2c(n1)C(=O)C(Cl)=C(Nc1cccc(C(C)C)c1)C2=O,57.2% (inactive)
10,COc1cc2cc(Oc3ccc(NC(=O)c4cccc(C(F)(F)F)c4)cc3)c(C)nc2cc1OCCN1CCCCC1,62.6% (inactive)
11,CN(C)CCCOc1c2ccc(Cl)cc2nc2c1oc1ccccc12,-17.8% (active)
12,CC(O)C(NC(=O)C1CCCN1C(=O)CNC(=O)C1CC(=O)NCC(=O)NC(Cc2c[nH]c3ccccc23)C(=O)NC(Cc2ccc(O)cc2)C(=O)NCC(=O)NC(CO)C(=O)NC(CCC(N)=O)C(=O)NC(Cc2c[nH]c3ccccc23)C(=O)N1)C(=O)NCC(=O)NC(CCC(N)=O)C(=O)NC(CCCNC(=N)N)C(=O)NC(CC(=O)O)C(=O)O (stereo not given),101% (inactive)
13,COC1CCN(Cc2ccc3c(NNC(=O)c4cnccn4)nc4cc(F)ccc4n23)C1 (stereo not given),14.4% (inactive)
14,COc1cc(/C=C/C(=O)c2cc(OC)c(OC)c(OC)c2)ccc1Oc1nc(NCCO)nc(N2CCOCC2)n1,21.2% (inactive)
15,Cc1c(Nc2nnc(SCC(=O)Nc3sc4c(c3C#N)CCCC4)s2)c(=O)n(-c2ccccc2)n1C,100% (inactive)
16,Cc1cc2nc3c4cc(Cl)ccc4n(CC(=O)NCCN(C)C)c3nc2cc1C,55.9% (inactive)
17,CC(=O)Nc1cc(F)cc(-c2ccc3[nH]cc(-c4ccccc4)c3n2)c1,34% (inactive)
18,CCOC(=O)c1c(Nc2ccccc2)nn2c(N)c(C#N)c(-c3ccccc3)nc12,94% (inactive)
19,COc1cc(/C=C/C(=O)c2ccccc2)ccc1Oc1nc(NCCO)nc(N2CCOCC2)n1,99.1% (inactive)
20,COc1ccc(N/N=C/c2c(-c3ccc(S(C)(=O)=O)cc3)nc3ccccn23)cc1,49.1% (inactive)
